In PubChem BioAssay AID651871 (Sanford-Burnham Center for Chemical Genomics, 2012):
“And” between values parts separate entries of the source, which are not always exact repeats. Identical values can stand only once.

Tested on: H9c2
Experiment: protection of cardiomyocytes from stress damage, SAR follow-up, cell-based, panel, H9c2 and HL-1, ATP luminescence, set 2 (AID 651871);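 further: cells exposed to stressor for 2 h before ATP readout; reference of the scale not given here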
Settings: H9c2/HL-1 cardiomyocytes, 2-deoxyglucose stress, with 2-deoxyglucose; run 7, at 79 µM (top of the series)

Compound | activity (protection/inhibition)
COc1ccc2c(c1OC)C(=O)N1c3ccccc3C(=O)N(Cc3cccc(Cl)c3Cl)C21 (stereo not drawn) | 73.7% and 71.7% and -5.58%
CCOC(=O)c1cccc(NC(=O)CNC(=O)c2cc(-c3cc(OC)c(OC)c(OC)c3)nc3ccccc23)c1 | 77%
COc1ccc2nc(-c3cc(OC)c(OC)c(OC)c3)cc(C(=O)NCC(=O)Nc3ccc(C(C)=O)cc3)c2c1 | 66.5%
